Laboratory results as given in PubChem BioAssay AID1209 (Sanford-Burnham Center for Chemical Genomics, 2008).
In all, about 190,000 compounds went through this assay and about 810 (0.43%) were called active. No stated cut-off is given here; in the data, active means inhibition above about 50%; inactive means the rest. Only a selection was taken, and actives are over-represented in it overall.

What follows are compounds tested against Mannose-6-phosphate isomerase (Homo sapiens) (UniProt P34949) (assay: inhibitors of human PMI, primary screen, biochemical, fluorescence intensity, coupled assay (AID 1209;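 further: plate controls were DMSO vehicle for no effect and wells lacking substrate for full effect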)). Conditions: purified PMI enzyme, at 20 µM, active compounds read high.
Chain of Mannose-6-phosphate isomerase (Homo sapiens) (P34949 whole entry, looked up): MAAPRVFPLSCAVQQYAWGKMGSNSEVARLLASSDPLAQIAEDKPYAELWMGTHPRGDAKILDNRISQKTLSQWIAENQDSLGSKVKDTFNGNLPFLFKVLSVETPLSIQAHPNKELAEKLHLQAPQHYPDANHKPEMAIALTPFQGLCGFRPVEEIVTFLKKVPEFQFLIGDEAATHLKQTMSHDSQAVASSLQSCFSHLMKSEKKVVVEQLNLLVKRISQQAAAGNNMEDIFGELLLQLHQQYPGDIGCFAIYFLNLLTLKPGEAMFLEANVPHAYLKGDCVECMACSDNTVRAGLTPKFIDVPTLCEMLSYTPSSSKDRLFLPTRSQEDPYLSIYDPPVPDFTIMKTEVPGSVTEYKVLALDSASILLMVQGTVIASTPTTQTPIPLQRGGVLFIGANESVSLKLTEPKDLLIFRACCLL

inhibition, active:
Cc1oc2c(c1C(=O)c1ccc(Cl)cc1)C(=O)C(=O)c1ccccc1-2 63.9%, N=C1C=CC=C2C1=NC1(CCCCC1)N2O 72.2%, C[n+]1ccccc1C1CCCC/C1=N\NC(N)=S (stereo not given) 64.5%, COc1ccccc1C1=Nn2c(COc3ccccc3)nnc2SC1 67.8%, COc1ccc(OCc2n[nH]c(=S)n2N)cc1 80.7%, Cc1ccc(Nc2nnns2)cc1 57.4%, N#Cc1ccc(N=c2ssnc2Cl)cc1 81.2%, COC(=O)C(N)Cc1ccc(O)c(O)c1 (stereo not given) 56.9%, CCOC(=O)c1cnc2c(ccc3ccccc32)c1NCCO 103%, O=C(CSc1ccc2ccccc2c1)NCCc1ccc(O)c(O)c1 52.6%, CCCCn1c(NC(=O)c2ccco2)c(S(=O)(=O)c2ccc(C)cc2)c2nc3ccccc3nc21 50.9%

inhibition, inactive:
COc1ccc(/C=N\NC(=O)c2cccc([N+](=O)[O-])c2)cc1Cn1cc([N+](=O)[O-])cn1 10%, Cc1ccc(CNC(=O)c2cncc(Br)c2)cc1 10.4%, COc1cccc(N2C(=O)/C(=C\c3cccs3)NC2=S)c1 -20.3%, CCNc1nc(OC)nc(SCC(=O)Nc2ccccc2)n1 7.3%, Cc1ccc(C(=O)CSc2n[nH]c(C)n2)cc1 48.5%, CCCc1cc(C(=O)Cc2ccc(C(=O)OCC)o2)c(O)cc1O -21.9%, O=C(N/N=C/c1ccc(-c2ccccc2[N+](=O)[O-])o1)c1cncc(Br)c1 33.3%, CCOc1cc(/C=C2/C(=O)N(c3ccccc3)N=C2C)ccc1OC(=O)c1ccco1 37.5%, O=c1c2ccccc2sn1-c1ccc(S(=O)(=O)N2CCCC2)cc1 42.4%, CCCCNS(=O)(=O)c1ccc(NC(=O)C(Sc2ccccc2)c2ccccc2)cc1 (stereo not given) 23.4%, Cc1nc2ccc(NC(=O)N(C(C)C)C(C)C)cc2s1 3%, Cc1ccc(NCC(=O)c2ccc([N+](=O)[O-])cc2)cc1 -45.3%, COc1ccc(C(=O)COC(=O)c2cccnc2Cl)c(OC)c1 0.1%, Cc1ccc(Nc2nc3ccccc3s2)cc1 -5.9%, COC(=O)c1ccc2c(=O)n(-c3ccccc3F)c(=S)[nH]c2c1 -15.3%, CCC(=O)Nc1ccc2ccccc2c1 12%, Cc1ccc2nsnc2c1N 8.5%, O=C1NC(=S)S/C1=C\c1ccc(SCc2ccco2)o1 10.3%, Fc1ccc(-n2[nH]nnc2=S)cc1N1CCCC1 -13.3%, COc1cc2c(cc1OC)C1=C(C#N)CN(C3CCCCC3)CN1CC2 27.4%, C/C(=C\C(=O)c1cccnc1)Nc1ccc(O)cc1 42.8%, COc1ccccc1N1CCN(Cc2cc(Br)c(O)c3ncccc23)CC1 25.4%, O=C(c1ccccc1)c1coc2c1C(=O)c1ccccc1C2=O -42.6%, O=c1cc(-c2ccccc2Cl)oc2cccc(O)c12 -9.9%, Cc1nn(Cc2ccc(F)cc2)c(C)c1NC(=O)c1cc2ncc(Br)cn2n1 6.4%, O=C(CNS(=O)(=O)c1cccs1)Nc1ccc2c(c1)OCCO2 9.1%, COc1ccccc1NC(=S)N1CCC(C(=O)c2ccc(F)cc2)CC1 1.3%, CC(C)Sc1nc2ncnc(N)c2[nH]1 -8.9%, COC(=O)c1ccc(C(=O)OC)c(NC(=O)CN2CCCCC2)c1 4.7%, COc1ccc(Cn2c(-c3ccc(Br)cc3)c[n+]3ccccc23)cc1 -1.6%, CC(Sc1nnc(COc2ccc([N+](=O)[O-])cc2)n1C)C(=O)O (stereo not given) 0.2%, CCOc1ccc(C2CC(c3cccc(C)c3)n3ncnc3N2)cc1 (stereo not given) 2.6%, O=C(CN1C(=O)c2ccccc2C1=O)Nc1cccc(S(=O)(=O)Nc2ccccc2Cl)c1 12.3%, COc1cc(C(=O)O/N=C2/C=CC(=O)C(C)=C2C)cc(OC)c1OC 35.6%, CC(C)c1ccc(CN2CC(C(=O)O)CC2=O)cc1 (stereo not given) -7%, Oc1cccc(NC(=S)Nc2ccc(SC(F)F)cc2)c1 18.1%, CCOCCCNC(=O)C(c1ccc(C)cc1)N(Cc1cccs1)C(=O)c1ccccn1 (stereo not given) 0.7%, CCCSc1cc(NCCOC(C)=O)c([N+](=O)[O-])c2nonc12 27.6%, CCN(CC)c1ccc(C=Nc2ccccc2C)c(O)c1 27.1%, COc1ccc2c(c1)-c1nc(NC(=O)c3ccco3)sc1CC2 23.9%, Clc1ccc(-c2ccc(/C=N/Nc3cc(N4CCOCC4)nc(N4CCOCC4)n3)o2)cc1 47.2%, COc1cc2c(=O)c(-c3ccc(O)cc3)coc2cc1OC1OC(CO)C(O)C(O)C1O (stereo not given) 3.2%, COc1ccc(OC)c(C2CC(=O)N3CN(c4cccc(Cl)c4C)CSC3=C2C#N)c1 (stereo not given) 46.9%, Cc1ccc(OCCn2c(=S)[nH]c3c(N)ncnc32)cc1 8.7%, CCOC(=O)c1sc(NC(=O)c2cc(-c3ccccc3C)nc3ccccc23)c(C#N)c1C 47.9%, COc1cc(CNc2ccc(N3CCCC3)cc2)ccc1OCc1ccccc1F 29.9%, COc1ccc(C(=O)COC(=O)CCN=C2NS(=O)(=O)c3ccccc32)cc1OC -5.9%, O=[N+]([O-])c1cc2c(c(CSc3nnnn3-c3ccc(O)cc3)c1)OCOC2 26.2%, C[n+]1ccccc1C1CCCC/C1=N\Nc1ccc([N+](=O)[O-])cc1[N+](=O)[O-] (stereo not given) -5.6%
